# Bioassay records deposited in PubChem by several laboratories.
# CYP2C9 inh: blocks human cytochrome P450 2C9. actives 20% (n = 96,000). CYP2C9 Supersomes, luciferin-H conversion, luminescence. AID 777. inhibition, % at 5 µM;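 active means blocking of liver enzyme CYP2C9 beyond about 50% at 5 µM, limit read from the data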
# Target sequence (P11712 whole entry, looked up): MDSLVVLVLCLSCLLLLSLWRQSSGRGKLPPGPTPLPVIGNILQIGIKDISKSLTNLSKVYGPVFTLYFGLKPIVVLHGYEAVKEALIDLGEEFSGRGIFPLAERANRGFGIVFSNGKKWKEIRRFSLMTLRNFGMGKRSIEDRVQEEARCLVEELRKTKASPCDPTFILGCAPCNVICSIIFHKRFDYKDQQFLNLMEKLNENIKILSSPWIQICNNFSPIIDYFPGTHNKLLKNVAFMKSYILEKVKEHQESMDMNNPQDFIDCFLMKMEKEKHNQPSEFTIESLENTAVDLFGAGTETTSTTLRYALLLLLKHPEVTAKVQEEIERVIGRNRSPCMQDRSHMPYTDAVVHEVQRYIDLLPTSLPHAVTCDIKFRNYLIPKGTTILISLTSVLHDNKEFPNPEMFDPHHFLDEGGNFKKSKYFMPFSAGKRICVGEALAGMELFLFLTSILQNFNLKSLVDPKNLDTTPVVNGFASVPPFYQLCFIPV
# CYP2C19 inh: inhibitors of human CYP2C19 | P33261 | CYP2C19 Supersomes, luciferin-H EGE luminescence, 30 min | inhibition, % at 5 µM | actives 21% (n = 96,000) | AID 778;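 active means CYP2C19 inhibition above a set limit at 5 µM in the primary screen, cut at about 50% in these data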;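 further: plate controls were negative control wells for no effect and 2.5 mM tranylcypromine positive control for full effect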
# CYP2C9 act: increases human cytochrome P450 2C9 activity; P11712; activation factor at 5 µM; actives 1.4% (n = 96,000); recombinant CYP2C9, luciferin-H conversion, luminescence; active compounds read high; factor 1 = untreated enzyme, 0 = blocked; AID 1024;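 active means activation factor of 2 or more for CYP2C9 at a 5 µM dose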;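 further: 0 = sulfaphenazole-blocked wells and 1 = vehicle-only wells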
# CYP2C19 activ: activators of human cytochrome P450 2C19; P33261; 96,000 tested, under 10 active; AID 1025; activation factor at 5 µM; recombinant CYP2C19, luciferin-H EGE luminescence; active compounds read high; 0 = fully inhibited enzyme, 1 = untreated enzyme;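 active means activation factor of at least 2 at 5 µM in the primary screen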;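 further: 0 = wells with 2.5 mM tranylcypromine and 1 = vehicle-only wells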
# PostGolgi ctrl: inhibits growth of the yeast control strain; efflux-deficient yeast background strain, growth absorbance A615, 16 h; inhibition, % at 10 µM; actives 5% (n = 98,000); AID 738
# PostGolgi yeast: growth inhibition of a yeast mutant, post-Golgi transport screen. inhibition, % at 10 µM. post-Golgi transport phenotypic cell assay. AID 739. actives 0.9% (n = 98,000);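 further: yeast cells grown in 1536-well plates; yeast grown about 18 h at 30C before absorbance read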
# Numbers without * were called inactive; . = not tested or not shown. Shown are actives, neighbours in structure and some others; about 32% of the full set was active somewhere. Unless noted, no stated cut-off is given here; in the data, active means inhibition above about 30%; inactive means the rest.
SMILES,CYP2C9 inh,CYP2C19 inh,CYP2C9 act,CYP2C19 activ,PostGolgi ctrl,PostGolgi yeast
CCOC(=O)CSc1ncnc2c1cnn2-c1ccc(Cl)cc1,-9,-12,1.1,1.1,-3,5
CCOC(=O)C1=C(C)N=c2s/c(=C3\C(=O)Nc4ccccc43)c(=O)n2C1c1ccc2c(c1)OCO2 (centres undefined),59*,11,0.4,0.9,5,1
O=C(c1ccc(Br)o1)N1CCN=C1SCc1cccc(F)c1,59*,91*,0.4,0.1,17,2
O=C(/C=C/c1ccc(Cl)cc1Cl)NCc1ccncc1,76*,81*,0.2,0.2,8,0
Cc1ccc(NC(=O)N(CCCN2CCOCC2)Cc2cc3cc4c(cc3[nH]c2=O)OCO4)cc1,9,16,0.9,0.8,13,18
O=C1NC(=Nc2cccc(Cl)c2)SC1Cc1cccc(Cl)c1Cl (centres undefined),22,10,0.8,0.9,48*,-7
CCOC(=O)C1CCN(S(=O)(=O)c2cccc(-c3csc(C)n3)c2)CC1,46,40,0.5,0.6,9,-5
Cc1cc(C(=O)C(=O)N(C)C)c(C)n1-c1ccc([N+](=O)[O-])cc1,3,72*,1,0.3,20,5
c1ccc2cc(-c3cc4ccccn4c3)ccc2c1,13,9,0.9,0.9,8,-10
CCOC(=O)N1CCN(C(=O)c2ccc(N3CCCC3=O)cc2)CC1,2,0,1,1,5,6
Cc1ccc(-n2nnnc2SCC(=O)c2cc(C)n(-c3cc(C)on3)c2C)c(C)c1,-22,31,1.2,0.7,17,3
COc1ccccc1OCCCn1c(=O)oc2ccccc21,32,100*,0.7,0,5,3
COc1ccc(S(=O)(=O)n2nc(OC(=O)c3ccc(C)cc3)cc2N)cc1,81*,1,0.2,1,1,-3
COc1ccc2cc(/C=N/NC(=O)CSCc3ccc([N+](=O)[O-])cc3)c(Cl)nc2c1,3,12,1,0.9,7,-9
COC(=O)c1nc2n(n1)C(c1cc(OC)ccc1OC)C(C(=O)OC1CCCCC1)=C(C)N2 (centres undefined),68*,47,0.3,0.5,4,17
N#CC1=C(N)OC2=C(CN(Cc3ccccc3)C/C2=C\c2cccnc2)C1c1cccnc1 (centres undefined),41,3,0.6,1,5,2
CCSc1nc2c(cnn2-c2ccc(C)c(C)c2)c(=O)[nH]1,0,34,1,0.7,-7,4
O=C(NCc1ccco1)C1CCCN(S(=O)(=O)c2cccc3nsnc23)C1 (centres undefined),-8,30,1.1,0.7,7,2
CCCn1c(SCC(=O)Nc2ccccc2C(=O)OC)nc2c1c(=O)n(C)c(=O)n2C,72*,34,0.3,0.7,15,-10
N#Cc1cc(C#N)c(N2CCN(c3cccc(Cl)n3)CC2)nc1N,36,98*,0.6,0,58*,1
Cc1cc(NC(=O)CCC(=O)N(c2ccccc2)C(C(=O)NCC2CCCO2)c2cccnc2)no1 (centres undefined),3,-10,1,1.1,9,-3
O=C1CC(c2ccccc2)Cc2nc(N3CCc4ccccc4C3)ncc21 (centres undefined),64*,35,0.4,0.6,46*,5
COCCn1nnnc1C(c1ccc(OC)cc1)N1CCN(c2ccccc2F)CC1 (centres undefined),.,.,.,.,-3,-4
CC(C)NC(=O)c1ccccc1NC(=O)CS(=O)(=O)Cc1ccccc1,80*,17,0.2,0.8,2,-2
O=C(CN1CCC(C(O)(c2ccccc2)c2ccccc2)CC1)Nc1cc(Cl)ccc1Cl,65*,17,0.4,0.8,37*,8
SMILES,CYP2C9 inh,CYP2C19 inh,CYP2C9 act,CYP2C19 activ,PostGolgi ctrl,PostGolgi yeast
O=S1(=O)N=C(Nc2ccc(O)c(CN3CCCCC3)c2)c2ccccc21,-18,-16,1.2,1.2,10,-2
CCOCC(O)CS(=O)Cc1ccccc1 (centres undefined),-5,6,1.1,0.9,-5,10
O=C1NCC(O)=C1C=NC12CC3CC(CC(C3)C1)C2,-9,-3,1.1,1,8,-3
O=c1c2c(nc3cc(-c4cccc(Cl)c4)[nH]n13)CCC2,7,2,0.9,1,-8,17
N#Cc1c(NC(=O)CSc2nnnn2C2CCCCC2)sc2c1CCCC2,67*,43,0.3,0.6,-2,-1
Cc1c(C(=O)N/N=C/c2ccccc2)sc(=S)n1C,12,-2,0.9,1,38*,7
COc1ccc(N2CCN(CCNC(=O)c3ccc(NC(=O)C4CCCO4)cc3)CC2)cc1 (centres undefined),-10,0,1.1,1,0,-13
O=C(NCCN1C(=O)C2C3C=CC(C3)C2C1=O)Nc1cccnc1 (centres undefined),4,40,1,0.6,18,19
COc1cc(S(=O)(=O)N2CCN(C)CC2)c(OC)cc1Cl,-13,44,1.1,0.6,1,-2
Cc1nc(N2CCN(c3ccccc3)CC2)nc2c1C(=O)CC(C)C2 (centres undefined),7,13,0.9,0.9,37*,0
COc1ccc(S(=O)(=O)N(CC(=O)N/N=C/c2cccs2)c2cc(C)cc(C)c2)cc1OC,60*,53*,0.4,0.5,22,-8
CCOC(=O)CSc1nnc(CNC(=O)c2cccs2)n1-c1cccc(C)c1,0,2,1,1,-13,-5
Cc1cccc(-c2cc3nc4c(c(NCc5ccco5)n3n2)CCCC4)c1,35,15,0.7,0.8,42*,3
COc1cc(OC)cc(C(=O)OCc2cc3ccccc3[nH]c2=O)c1,2,15,1,0.9,5,12
CC(NC(=O)NCc1cccnc1)(C(F)(F)F)C(F)(F)F,33,77*,0.7,0.2,11,0
COc1cccc(NC(=O)c2ccncc2)c1,3,36,1,0.6,2,-2
CCc1ccccc1N(CC(=O)NCc1ccco1)C(=O)c1snc(C(N)=O)c1N,69*,95*,0.3,0.1,-3,5
COC(=O)c1cccc(COC(=O)c2ccc(CS(=O)(=O)c3ccc(C)cc3)cc2)c1,77*,9,0.2,0.9,5,2
CCOc1ccc(S(=O)(=O)N2CCN(c3ccccc3OC)CC2)c2cccnc12,58*,49,0.4,0.5,30,-5
CN(CCC#N)C(=O)Cn1nc(Cc2ccncc2)c2ccccc2c1=O,7,-7,0.9,1.1,2,0
COc1ccc(/C(O)=C2/C(=O)C(=O)N(CCN(C)C)C2c2ccc(F)cc2)cc1Cl (centres undefined),-1,12,1,0.9,-2,-4
O=C1OCCC1Sc1nc2cc(Cl)ccc2s1 (centres undefined),-163,92*,2.6*,0.1,20,8
COCCCNC(=O)C(C#N)c1nc2ccccc2nc1N1CCN(Cc2ccccc2)CC1 (centres undefined),93*,92*,0.1,0.1,16,5
Cc1ccc(-c2csc3ncnc(N4CCN(C(=O)c5ccccc5)CC4)c23)cc1,79*,73*,0.2,0.3,32*,7
c1ccc(N2CCN(c3ncnc4c3oc3ccccc34)CC2)cc1,14,-4,0.9,1,35*,-1
Cc1cccc(-c2nnc(SCCOc3ccc4c(C)cc(=O)oc4c3)o2)c1,47,41,0.5,0.6,13,3
